These results are taken from PubChem BioAssay (Tox21).

A short description of assay [1]: A CellTox Green Cytotoxicity Assay to monitor cytotoxicity in HEK293 cells - 16 hour (AID 1224888). Note: nearly all actives have a fitted effect of over 35% in size. The gist of the method: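 HEK293 cells, 600/well, were preincubated 5 hours and then exposed to compounds at 37 C for up to 40 hours. A cell-impermeant cyanine dye staining dead-cell DNA was read by fluorescence at 0, 8, 16, 24, 32 and 40 h time points.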
A short description of assay [2]: A CellTox Green Cytotoxicity Assay to monitor cytotoxicity in HepG2 cells - 8 hour (AID 1224890). Note: nearly all actives have a fitted effect of over 45% in size. Note: potency is the fitted concentration of half-maximal effect. The gist of the method: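 HepG2 cells, 600/well, preincubated 5 h with CellTox Green dye, then exposed to Tox21 compounds in DMSO at 37 C for up to 40 h. Dead-cell DNA fluorescence read at the indicated time point.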
The nature of assay [3]: qHTS assay to identify small molecule antagonists of the estrogen receptor alpha (ER-alpha) signaling pathway using the BG1 cell line in the presence of 0.1 nM 17-beta-estradiol - cell viability counter screen (AID 1259241). Note: nearly all actives have a fitted effect of over 40% in size. Note: potency is the fitted concentration of half-maximal effect. Put shortly:
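CellTiter-Fluor read (30 min, 37C) on ER-alpha/ERE-luc VM7Luc4E2 cells; 22 hr compound treatment; agonist 0.1 nM E2 final; same-well multiplex.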
(In general: qHTS replaces the single test concentration by a dilution series.)

Assay [4] concerns the target Estrogen receptor (Homo sapiens) (UniProt P03372). Nature of the assay: qHTS assay to identify small molecule antagonists of the estrogen receptor alpha (ER-alpha) signaling pathway using the BG1 cell line in the presence of 0.1 nM 17-beta-estradiol (AID 1259244). Note: nearly all actives have a fitted effect of over 50% in size. Note: potency is the fitted concentration of half-maximal effect. Put shortly:
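VM7Luc4E2 cells (endogenous full-length ER-alpha, 4×ERE-luciferase), kept 5 days in phenol red-free, charcoal-stripped FBS medium; 4,000 cells/well. Compounds added with 0.1 nM (final) 17beta-estradiol, 22 hr at 37C; luminescence read with ONE-Glo after 30 min.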

The nature of assay [5]: qHTS assay to identify small molecule HDAC inhibitors (AID 1259364). Note: top concentration of the series differs between compounds; nearly all actives have a fitted effect of over 45% in size. The gist of the method:
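Wild-type HCT-116 cells, plated overnight at 37 C, exposed to compounds 2 hr at 37 C; luminogenic HDAC-Glo substrate then added 30 min at room temperature. Luminescence reports relative endogenous class I/II HDAC activity.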

A short description of assay [6]: qHTS assay to identify small molecule HDAC inhibitors - cell viability counter screen (AID 1259365). Note: series mostly up to about 92 µM; nearly all actives have a fitted effect of over 50% in size. Put shortly:
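To flag cytotoxic hits, 1,500 wild-type HCT-116 cells per well, plated the day before, receive test compounds for 2hr at 37 C before CellTiter-Glo reagent and a luminescence read.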

The nature of assay [7]: qHTS assay to identify small molecule agonists of the sonic hedgehog signaling (Shh) pathway - cell viability counter screen (AID 1259366). Note: nearly all actives have a fitted effect of over 50% in size. Note: potency is the fitted concentration of half-maximal effect. The gist of the method: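 Fluorescence from CellTiter-Fluor reports live cells in this counter screen. NIH/3T3-derived Gli1-Luc reporter cells receive test compounds for 24hr at 37C; reagent goes in at 23hr.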
A short description of assay [8]: qHTS assay to identify small molecule antagonists of the sonic hedgehog signaling (Shh) pathway - cell viability counter screen (AID 1259367). Note: nearly all actives have a fitted effect of over 55% in size. Note: potency is the fitted concentration of half-maximal effect. Put shortly: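 Cells: 3T3 Gli1-Luc, 2,000/well, 4 hr pre-incubation. Compounds in DMSO, then conditioned medium. Incubation 24 hr, 37C, 5% CO2. CellTiter-Fluor at 23 hr, 1 hr, fluorescence.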
Assay [9] in a line: qHTS assay to identify small molecule agonists of the sonic hedgehog signaling (Shh) pathway (AID 1259368; calls by dose curve;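 note: NIH/3T3-derived 3T3Gli1-Luc cells carrying a stable Gli1-driven firefly luciferase reporter; series mostly up to about 92 µM; nearly all actives have a fitted effect of over 15% in size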). The gist of the method: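 NIH/3T3-derived 3T3Gli1-Luc cells with stably integrated Gli1-driven firefly luciferase, 2,000 cells/well, compounds added after 4 hr. Incubated 24 hr at 37C, 5% CO2; luminescence read after 30 min with luciferase reagent at room temperature.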

The target in assay [10] is Estrogen receptor beta (Homo sapiens) (UniProt Q92731). Nature of the assay: qHTS assay to identify small molecule agonists of the estrogen receptor beta (ER-beta) signaling pathway (AID 1259377; active = well fitted activation curve with a large enough effect in the signal ratio in the repeat runs, not every such curve was filed as active; the % refers to the signal ratio). Put shortly: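 Screening used GripTite ER-beta-UAS-bla cells held in 2% charcoal-stripped FBS medium. After overnight (16 hr) compound incubation at 37C, beta-lactamase activity was detected with a FRET substrate by fluorescence.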
Chain of Estrogen receptor beta (Homo sapiens) (Q92731 whole entry, looked up): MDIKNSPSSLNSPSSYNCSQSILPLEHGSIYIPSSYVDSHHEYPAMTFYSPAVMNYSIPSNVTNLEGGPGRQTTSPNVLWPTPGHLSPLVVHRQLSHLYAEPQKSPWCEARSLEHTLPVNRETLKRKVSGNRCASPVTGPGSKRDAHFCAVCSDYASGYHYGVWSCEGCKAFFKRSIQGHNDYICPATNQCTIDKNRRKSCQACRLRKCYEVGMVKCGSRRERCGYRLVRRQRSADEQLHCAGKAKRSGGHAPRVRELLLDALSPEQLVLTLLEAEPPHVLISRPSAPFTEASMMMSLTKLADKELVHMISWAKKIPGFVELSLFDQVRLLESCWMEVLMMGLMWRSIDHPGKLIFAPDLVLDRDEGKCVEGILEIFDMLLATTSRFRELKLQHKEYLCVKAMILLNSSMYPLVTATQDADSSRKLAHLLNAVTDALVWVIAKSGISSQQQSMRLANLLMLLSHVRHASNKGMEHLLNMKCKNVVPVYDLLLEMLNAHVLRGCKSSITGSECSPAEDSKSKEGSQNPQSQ

Assay [11] in a line: qHTS assay to identify small molecule agonists of the androgen receptor (AR) signaling pathway in the presence of an antagonist - cell viability counter screen (AID 1259379). Note: nearly all actives have a fitted effect of over 25% in size. Note: potency is the fitted concentration of half-maximal effect. The gist of the method: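 MDA-kb2 cells (MMTV-luciferase, AR/GR), 3,000/well, 5 h attachment, then 3.0 µM nilutamide (final) and compounds at 15 concentrations. Viability by CellTiter-Fluor fluorescence after 16 h at 37 °C, 0% CO2, in the reporter wells.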

Assay [12] concerns the target Androgen receptor (Homo sapiens) (UniProt P10275). Nature of the assay: qHTS assay to identify small molecule agonists of the androgen receptor (AR) signaling pathway in the presence of an antagonist (AID 1259381; calls by dose curve; note: nearly all actives have a fitted effect of over 15% in size; note: potency is the fitted concentration of half-maximal effect). The gist of the method: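 MDA-kb2 cells carrying MMTV-luciferase (AR/GR responsive), 3,000 cells/well, co-treated with 3.0 uM nilutamide final. Compounds at 15 concentrations, 16 hr at 37C without CO2. Luciferase luminescence read after 30 min with ONE-Glo.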

Assay [13] in a line: qHTS RealTime-Glo MT Cell Viability Assay in HepG2 cells - 0 hour (AID 1224889). Note: nearly all actives have a fitted effect of over 50% in size. Put shortly:
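Luminescence read-out: viable HepG2 cells reduce a prosubstrate to a NanoLuc substrate, giving a signal proportional to live cell number. Reads taken at 0, 8, 16, 24, 32 and 40 h of compound exposure at 37 C.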

Assay [14] is described as follows: qHTS assay to identify small molecule antagonists of the androgen receptor (AR) signaling pathway using the MDA cell line in the presence of 0.5 nM R1881 - cell viability counter screen (AID 1259242). Note: nearly all actives have a fitted effect of over 45% in size. Note: potency is the fitted concentration of half-maximal effect. Put shortly:
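MDA-kb2 cells (MMTV-luciferase, AR/GR responsive) were treated with compounds plus 0.5 nM R1881 (final) for 16 hr at 37C, 0% CO2. Viability was then read in the same wells as live-cell protease fluorescence (CellTiter-Fluor, 30 min).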

Assay [15] deals with Androgen receptor (Homo sapiens) (UniProt P10275). Nature of the assay: qHTS assay to identify small molecule antagonists of the androgen receptor (AR) signaling pathway using the MDA cell line in the presence of 0.5 nM R1881 (AID 1259243). Note: nearly all actives have a fitted effect of over 50% in size. Note: potency is the fitted concentration of half-maximal effect. The gist of the method: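 MDA-kb2 cells (MMTV-luciferase, responsive to AR and GR) at 3,000/well, rested 5 h at 37C, 0% CO2, then given compounds plus 0.5 nM R1881 (final) for 16 hr. Luciferase read with ONE-Glo after 30 min at room temperature.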
Chain of Androgen receptor (Homo sapiens) (P10275 whole entry, looked up): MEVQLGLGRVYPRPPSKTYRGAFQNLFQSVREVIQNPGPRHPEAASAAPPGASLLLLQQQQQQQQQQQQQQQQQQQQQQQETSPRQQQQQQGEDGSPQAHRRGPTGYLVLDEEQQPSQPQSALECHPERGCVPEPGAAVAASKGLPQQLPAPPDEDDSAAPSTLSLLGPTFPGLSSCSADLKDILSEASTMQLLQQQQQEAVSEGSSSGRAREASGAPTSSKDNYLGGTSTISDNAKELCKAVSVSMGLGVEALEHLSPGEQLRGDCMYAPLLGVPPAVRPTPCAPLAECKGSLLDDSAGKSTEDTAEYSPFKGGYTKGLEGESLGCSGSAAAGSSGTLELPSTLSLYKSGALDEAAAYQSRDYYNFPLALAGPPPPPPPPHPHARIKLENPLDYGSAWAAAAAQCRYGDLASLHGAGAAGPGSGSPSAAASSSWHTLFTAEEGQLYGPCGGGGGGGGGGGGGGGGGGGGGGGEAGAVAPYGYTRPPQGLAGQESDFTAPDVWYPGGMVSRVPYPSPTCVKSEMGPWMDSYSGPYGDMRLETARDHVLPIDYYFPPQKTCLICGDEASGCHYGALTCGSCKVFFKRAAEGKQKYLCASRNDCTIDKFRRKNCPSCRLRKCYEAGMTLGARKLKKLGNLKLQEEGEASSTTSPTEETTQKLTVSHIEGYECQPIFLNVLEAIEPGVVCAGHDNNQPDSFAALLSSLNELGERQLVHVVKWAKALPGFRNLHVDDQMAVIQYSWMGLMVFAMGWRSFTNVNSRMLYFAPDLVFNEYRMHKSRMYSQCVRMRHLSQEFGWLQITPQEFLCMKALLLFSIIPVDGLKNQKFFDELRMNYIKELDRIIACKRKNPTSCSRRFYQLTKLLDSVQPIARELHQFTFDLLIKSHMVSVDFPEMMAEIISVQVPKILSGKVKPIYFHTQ

Assay [16] is described as follows: qHTS assay to identify small molecule antagonists of the sonic hedgehog signaling (Shh) pathway (AID 1259369; calls by dose curve; note: nearly all actives have a fitted effect of over 45% in size; note: potency is the fitted concentration of half-maximal effect). Put shortly:
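NIH/3T3-derived Gli1-Luc reporter cells plated 4 h, dosed with compound, then stimulated with conditioned medium for 24 h at 37 C. Firefly luciferase luminescence read after 30 min with detection reagent at room temperature.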

Assay [17] in a line: qHTS assay to identify small molecule agonists of the estrogen receptor beta (ER-beta) signaling pathway - cell viability counter screen (AID 1259380). Note: potency is the fitted concentration of half-maximal effect; nearly all actives have a fitted effect of over 30% in size. The gist of the method:
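ER-beta-UAS-bla HEK293T cells in medium with 2% charcoal-stripped FBS, pre-incubated 6 hr, then treated 16 hr at 37C. Cytotoxicity read in the same wells by CellTiter-Glo luminescence after 30 min at room temperature.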

Assay [18] has as its target Estrogen receptor beta (Homo sapiens) (UniProt Q92731). Nature of the assay: qHTS assay to identify small molecule antagonists of the estrogen receptor beta (ER-beta) signaling pathway (AID 1259378; active = well fitted inhibition curve with a large enough effect in the signal ratio in the repeat runs, not every such curve was filed as active; the % refers to the signal ratio; note: potency is the fitted concentration of half-maximal effect). The gist of the method: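 Antagonist mode: compounds added to beta-lactamase reporter HEK293T ER-beta-UAS cells stimulated with E2 (1nM final), 16 hr at 37C. LiveBLAzer B/G FRET substrate, 2 hours room temperature, fluorescence read-out.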

A short description of assay [19]: qHTS assay to identify small molecule phospholipidosis (PLD) inducers (AID 1259344; active = well fitted curve in the direction sought with a large enough effect; an effect the other way counts as inactive or inconclusive). Put shortly: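 Phospholipidosis is scored by imaging LipidTOX-stained pits in HepG2 cells exposed to compound for 24 h at 37 C; pit counts and integrated intensities per well and per cell serve as outputs.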

Values without a mark were called inactive. Results filed as inconclusive are left out. Active and inactive are the calls of the source. Unless noted, calls come from the whole dose curve; as a rule, active = well fitted curve in the direction sought with a large enough effect in the repeat runs; inconclusive = weak or mixed curves; inactive = no such curve, though single readings can be large; an effect the other way counts as inactive or inconclusive.

Chain of Estrogen receptor (Homo sapiens) (P03372 whole entry, looked up): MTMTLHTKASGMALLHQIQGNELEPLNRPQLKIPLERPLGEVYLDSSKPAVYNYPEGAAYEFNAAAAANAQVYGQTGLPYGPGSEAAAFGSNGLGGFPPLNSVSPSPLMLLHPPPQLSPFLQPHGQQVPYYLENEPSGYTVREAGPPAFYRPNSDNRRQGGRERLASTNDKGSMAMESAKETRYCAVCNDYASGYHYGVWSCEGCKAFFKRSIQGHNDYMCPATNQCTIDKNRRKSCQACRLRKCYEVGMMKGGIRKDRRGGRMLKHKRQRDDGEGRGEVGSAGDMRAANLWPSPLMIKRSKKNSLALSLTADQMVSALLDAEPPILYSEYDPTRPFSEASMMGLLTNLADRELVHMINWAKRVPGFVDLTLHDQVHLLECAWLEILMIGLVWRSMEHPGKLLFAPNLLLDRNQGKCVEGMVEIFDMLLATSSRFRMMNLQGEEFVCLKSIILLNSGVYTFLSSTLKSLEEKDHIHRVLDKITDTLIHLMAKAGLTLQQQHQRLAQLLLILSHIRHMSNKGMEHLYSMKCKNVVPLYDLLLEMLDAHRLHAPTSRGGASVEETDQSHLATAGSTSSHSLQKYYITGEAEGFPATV

Consider `CC(C)(c1ccc(Oc2ccc(N)cc2)cc1)c1ccc(Oc2ccc(N)cc2)cc1`, for which the Potency result in [1], in assay [2], in assay [3], in assay [5], in assay [6] and in assay [7] was “inactive” throughout. In addition, the Potency result in [8], in assay [9] and in assay [12] was “inactive” each time. Further, the Potency was 61.1 µM (active) in assay [4] and 54.5 µM (active) in assay [11]. Moreover, the molecule was classed as inactive in assay [10].

With `C1=CCCC1`, the Potency entry in assay [13], in assay [2], in assay [3], in [14], in assay [15] and in assay [5] was “inactive” each time. Also, the Potency entry in [6], in assay [7], in assay [8], in assay [9], in assay [16] and in assay [11] was “inactive” in each case. In assay [12], the Potency entry was “inactive”.

With `N#Cc1nc(Cl)c(Cl)c(Cl)c1Cl`, the Potency entry in assay [13], in [2], in assay [5], in assay [9] and in [12] was “inactive” in each case. For the same molecule, the Potency was 54.5 µM (active) in assay [14]; 4.86 µM (active) in assay [15]; 5.45 µM (active) in assay [7]; 10.9 µM (active) in assay [8]; 15.4 µM (active) in assay [17].

With `Cc1ccc(N=Nc2c(O)ccc3ccccc23)c(C)c1`, the Potency result in assay [1], in assay [13], in assay [2], in [15], in assay [5] and in assay [9] was “inactive” in each case. Besides, the Potency result in assay [16] was “inactive”. Moreover, the Potency in assay [11] was 13.3 µM (active); in assay [12] it was 0.335 µM (active).

On to `CCOc1ccc([N+](=O)[O-])cc1`, for which the Potency entry in [13], in assay [2], in [3], in assay [14], in assay [4] and in assay [5] was “inactive” in each case. The Potency result in assay [6], in [8] and in assay [9] was “inactive” each time. For the same molecule, in assay [10], the molecule was classed as inactive. The Potency in assay [18] is 9.83 µM (active).

In the case of `N=C(N)n1cccn1`, the Potency result in [19] was “inactive”.

Consider `CCCOC(=O)c1ccc(O)cc1`, for which the Potency result in assay [1], in assay [13], in assay [2], in [14], in assay [4] and in assay [19] was “inactive” each time. The Potency result in assay [6], in assay [7], in assay [8] and in [9] was “inactive” each time. Further, in [16], the Potency is 2.43 µM (active).

Regarding `C[N+](C)(C)CCOP(=O)(O)OP(=O)([O-])OC[C@H]1O[C@@H](n2ccc(N)nc2=O)[C@H](O)[C@@H]1O`, in assay [19], the Potency result was “inactive”.

For the molecule `O[Si](c1ccccc1)(c1ccccc1)c1ccccc1`, the Potency result in [1], in assay [13], in [2], in assay [14], in [5] and in assay [6] was “inactive” throughout. Besides, the Potency result in [9], in [11] and in [12] was “inactive” each time. For the same molecule, the values for the Potency in assay [15] and in assay [16] were 30.6 µM (active) and 12.2 µM (active), respectively. The molecule was classed as inactive in assay [10].

With `CCCCCCCCCCCCCCCCCC(=O)O`, the Potency result in [19] was “inactive”.

As for `CC(=O)[C@]1(O)Cc2c(O)c3c(c(O)c2[C@@H](O[C@H]2C[C@H](N)[C@H](O)[C@H](C)O2)C1)C(=O)c1ccccc1C3=O`, the Potency entry in assay [1], in [5], in assay [6], in [9] and in assay [12] was “inactive” in each case. In addition, the Potency was 23.9 µM (active) in assay [2]; 10.6 µM (active) in assay [3]; 0.531 µM (active) in assay [15]; 0.944 µM (active) in assay [7]; 1.19 µM (active) in assay [8]; 0.0133 µM (active) in assay [16]. The Potency in assay [11] is 9.44 µM (active); in assay [17], 2.66 µM (active).

As for `C=C1C(=C/C=C2\CCC[C@]3(C)[C@@H]([C@H](C)CCCC(C)C)CC[C@@H]23)C[C@@H](O)C[C@@H]1O`, the Potency entry in assay [19] is “inactive”.
